# Laboratory results as given in publication PMC5540273 (PLoS ONE, 2017).
# Assays:
# Settings in all cases: concentration: 1 μM, replicates: in singlicate; n = 1
# AAK1 = test system: AAK1
# ABL1-nonphosphorylated = test system: ABL1-nonphosphorylated
# ABL1-phosphorylated = test system: ABL1-phosphorylated
# ABL2 = test system: ABL2
# ACVR1B = test system: ACVR1B
# ACVR1 = test system: ACVR1
# ACVR2A = test system: ACVR2A
# ACVR2B = test system: ACVR2B
# ACVRL1 = test system: ACVRL1
# ADCK3 = test system: T1, ADCK3
# T1 construct: gene CABC1
# ADCK4 = test system: ADCK4
# AKT1 = test system: AKT1
# AKT2 = test system: AKT2
# AKT3 = test system: AKT3
# ALK = test system: ALK
# AMPK-alpha1 = test system: T2, AMPK-alpha1
# T2 construct: gene PRKAA1
# AMPK-alpha2 = test system: T3, AMPK-alpha2
# T3 construct: gene PRKAA2
# ANKK1 = test system: ANKK1
# ARK5 = test system: T4, ARK5
# T4 construct: gene NUAK1
# ASK1 = test system: T5, ASK1
# T5 construct: gene MAP3K5
# 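Also: KINOMEscan kinase panel screen.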
SMILES,%Inh (AAK1) [%],%Inh (ABL1-nonphosphorylated) [%],%Inh (ABL1-phosphorylated) [%],%Inh (ABL2) [%],%Inh (ACVR1B) [%],%Inh (ACVR1) [%],%Inh (ACVR2A) [%],%Inh (ACVR2B) [%],%Inh (ACVRL1) [%],%Inh (ADCK3) [%],%Inh (ADCK4) [%],%Inh (AKT1) [%],%Inh (AKT2) [%],%Inh (AKT3) [%],%Inh (ALK) [%],%Inh (AMPK-alpha1) [%],%Inh (AMPK-alpha2) [%],%Inh (ANKK1) [%],%Inh (ARK5) [%],%Inh (ASK1) [%]
Cl.NC(=O)c1cccc(Nc2nccc(Nc3ccc(Oc4c(Cl)cccc4Cl)c(Cl)c3)n2)c1 [GW659009],15,67,0,85,100,0,0,0,7,0,14,0,0,0,3,0,0,3,0,0
COc1cccc(C(=O)Nc2cccc(Oc3ccc4nc(NC(=O)C5CC5)cn4n3)c2)c1,27,100,99.7,96.3,0,0,1,18,8,10,39,19,0,3,0,23,0,0,0,7
NCCCC(NC(=O)c1cc(Br)c(-c2ccnc3[nH]ccc23)s1)c1ccccc1.O=C(O)C(F)(F)F.O=C(O)C(F)(F)F (centres unmarked) [GSK1287544],55,0,0,23,0,0,0,0,0,20,38,89,52,91.8,32,17,35,0,54,0
c1ccc(-c2n[nH]cc2Nc2ccnc3ccccc23)nc1 [GW694077],82,0,0,0,0,30,0,0,0,3,51,0,2,0,21,0,0,75,0,0
Fc1ccc(-c2ncn(C3CCNCC3)c2-c2ccnc(Oc3ccc(-c4ccccc4)cc3)n2)cc1 [SB-245391],14,1,16,1,72,0,19,0,19,0,0,20,31,15,39,7,20,7,1,23
CCc1ccc(-c2ccc3c(c2)-c2c(cnn2C)S(=O)(=O)N3C)cc1,0,7,0,0,14,0,5,0,17,0,0,0,0,0,0,0,0,0,0,0
CCS(=O)(=O)c1ccc(OC)c(Nc2nccc(-c3c(-c4cccc(NC(=O)c5c(F)cccc5F)c4)nn4ncccc34)n2)c1 [GSK326180],22,4,10,10,0,10,0,0,0,0,18,0,15,0,25,2,27,0,18,20
C[C@@H](Oc1cc(-n2cnc3cc(-c4ccnc(NCCS(C)(=O)=O)c4)ccc32)sc1C(N)=O)c1ccccc1Cl [GSK907232],73,0,0,30,0,10,0,3,0,25,10,0,16,0,18,0,0,0,84,0
Cc1ccc(S(=O)(=O)Nc2ccc(Nc3nccc(Nc4cccc5[nH]ncc45)n3)cc2)cc1 [GSK581271],27,11,31,64,8,32,0,57,30,41,87,0,0,0,24,0,0,0,5,0
Cc1ccc(C)c(NC(=O)NC2CCN(c3ccnc(Nc4ccc(F)cc4)n3)C2)c1 (centres unmarked) [GSK1379720],6,0,0,7,0,14,0,0,0,0,48,0,19,0,28,7,0,0,0,0
